In PubChem BioAssay (Tox21):
Inconclusive results are not listed. Entries that show only a call come without a potency. The source made the active and inactive calls. Calls come from the whole dose curve; as a rule, active = well fitted cell-killing curve with a large enough effect in the repeat runs; inconclusive = weak or mixed curves, or effect the other way; inactive = no such curve, though single readings can be large or run the other way.

Assay: qHTS assay for identifying genotoxic compounds that show differential cytotoxicity against isogenic chicken DT40 cell lines with known DNA damage response pathways - Rev3 mutant cell line (AID 743014); note: nearly all actives have a fitted effect of over 55% in size
Conditions: chicken DT40 Rev3-/- viability, CellTiter-Glo, 40 h; series mostly up to 68.4 µM
Text: National Center for Advancing Translational Sciences [NCATS]
NIH Chemical Genomics Center [NCGC]
U.S. Environmental Protection Agency [EPA]
National Institutes of Environmental Health Sciences [NIEHS]
National Toxicology Program [NTP]
U.S. Food and Drug Administration [FDA]
DNA repair pathways play a critical role in cellular homeostasis by repairing DNA damage induced by endogenous processes and xenobiotics. Isogenic chicken DT40 cell lines deficient in different DNA repair pathways can be used to identify genotoxic compounds and aid in characterizing the nature of the DNA damage induced. Two DNA repair-deficient cell lines with disrupted genes, Rad54/Ku70 or Rev3, were used to screen the Tox21 10K compound library. Possible genotoxicity was based on the presence of a significant increase in cytotoxicity in one or more of the DNA repair-deficient cell lines compared to that observed in the parental DNA repair-proficient cell line. CellTiter Glo viability assay (Promega, Madison, WI) was used to measure cell viability in these cells after compound treatment. This assay includes the data from the Rev3 mutant cell line.
Tox21 Assay Protocol Summary:
300 DT40 mutant cells in 5 uL/well were dispensed into white, solid-bottom 1536-well plates using a Multidrop Combi (ThermoFisher Scientific, Waltham, MA) dispenser. After the assay plates were incubated at 37 C/5% CO2 for approximately 0.5 hour, 23 nL of compounds dissolved in DMSO, positive controls or DMSO only was transferred into the assay plate by a pintool work station (Kalypsys, San Diego, CA). The assay plates were incubated at 37 C/5% CO2 for 40 hours. After 5 uL per well of CellTiter-Glo reagent was added into each well of the assay plates, the plates were incubated for 30 min at room temperature and the luminescence intensity of the plates was measured using a ViewLux (PerkinElmer, Shelton, CT) plate reader.
Potency is the fitted concentration of half-maximal effect.

Which Potency does the source give for `CC(=O)NC(Cc1ccccc1)C(=O)O` (stereo not given) here?
The Potency was “inactive”.

Which Potency does the source give for `CCN(CC)C(=O)c1ccc(O)c(OC)c1` here?
Its Potency is “inactive”.

Which Potency does the source give for `C=CCOCC(O)CS(=O)(=O)O` (stereo not given) here?
The Potency was “inactive”.

For `O=S(=O)(O)c1ccccc1O`, which Potency is on record?
The Potency was “inactive”.

Which Potency does the source give for `CCCCCCOC(=O)CC(CC(=O)OCCCCCC)(OC(=O)CCC)C(=O)OCCCCCC` here?
Its Potency is “inactive”.

With `CCCCNc1ccccc1` as the molecule, how does the Potency read?
The Potency was “inactive”.

Which Potency does the source give for `NC(=O)Nc1nc2ccccc2[nH]1` here?
Its Potency is “inactive”.

Which Potency does the source give for `Cc1ncc(CSSCc2cnc(C)c(O)c2CO)c(CO)c1O` here?
Its Potency is “inactive”.

Which Potency does the source give for `C=C(C)C(=O)NCCC[N+](C)(C)C` here?
The Potency was “inactive”.

Which Potency does the source give for `CC(C)(C)N(CCO)CCO` here?
The Potency was “inactive”.

With `CCC(=O)c1cccc(Cl)c1` as the molecule, how does the Potency read?
Its Potency is “inactive”.

With `CC(C)c1cccc(O)c1` as the molecule, how does the Potency read?
The Potency was “inactive”.

With `C#CC(C)(O)CC(C)C` (stereo not given) as the molecule, how does the Potency read?
Its Potency is “inactive”.

Which Potency does the source give for `O=[N+]([O-])c1ccc(CCO)cc1` here?
Its Potency is “inactive”.

Which Potency does the source give for `NCC[C@H](O)C(=O)N[C@@H]1C[C@H](N)[C@@H](O[C@H]2O[C@H](CN)[C@@H](O)[C@H](O)[C@H]2O)[C@H](O)[C@H]1O[C@H]1O[C@H](CO)[C@@H](O)[C@H](N)[C@H]1O` here?
Its Potency is “inactive”.

With `O=C1OC(=O)c2cc([N+](=O)[O-])ccc21` as the molecule, how does the Potency read?
The Potency was “inactive”.

Which Potency does the source give for `C=C(C)C1CC=C(C)C(O)C1` (stereo not given) here?
Its Potency is “inactive”.

Which Potency does the source give for `Fc1ccccc1-c1ccccc1` here?
Its Potency is “inactive”.

For `CN1[C@@H]2CC[C@H]1CC(NC(=O)n1c(=O)[nH]c3ccccc31)C2` (stereo not given in full), which Potency is on record?
The Potency was “inactive”.

With `CSc1ccc(C=O)cc1` as the molecule, how does the Potency read?
Its Potency is “inactive”.

For `CCC(=O)Nc1cccc(N)c1`, which Potency is on record?
Its Potency is “inactive”.

Which Potency does the source give for `OCCCCCCO` here?
Its Potency is “inactive”.

With `CCCc1ccc(N)cc1` as the molecule, how does the Potency read?
Its Potency is “inactive”.

With `CN(C)N=Nc1ccccc1` as the molecule, how does the Potency read?
Its Potency is “inactive”.

Which Potency does the source give for `Cc1ccccc1C(=O)O` here?
Its Potency is “inactive”.

With `NC(=O)c1c(Cl)cccc1Cl` as the molecule, how does the Potency read?
Its Potency is “inactive”.

Which Potency does the source give for `CCCOCC(C)OCC(C)O` (stereo not given) here?
The Potency was “inactive”.

Which Potency does the source give for `CC(C)COC(=O)C(C)C` here?
Its Potency is “inactive”.

With `CCCCOCC(C)OCC(C)O` (stereo not given) as the molecule, how does the Potency read?
Its Potency is “inactive”.

Which Potency does the source give for `OC1OC[C@@H](O)[C@H](O)[C@H]1O` (stereo not given in full) here?
Its Potency is “inactive”.

Which Potency does the source give for `CCCCCCCCCCCl` here?
The Potency was “inactive”.

For `CSc1nc(NC2CC2)nc(NC(C)(C)C)n1`, which Potency is on record?
Its Potency is 54.5 µM (active).

With `CCCCCCCCCCCCCCC` as the molecule, how does the Potency read?
The Potency was “inactive”.

For `CCN1CCN(c2cc3c(cc2F)c(=O)c(C(=O)O)cn3C2CC2)CC1`, which Potency is on record?
The Potency was “inactive”.

For `Cc1nccn1CC1CCc2c(c3ccccc3n2C)C1=O` (stereo not given), which Potency is on record?
Its Potency is “inactive”.

With `O=C(O)/C=C/c1ccc(/C=C/C(=O)O)cc1` as the molecule, how does the Potency read?
Its Potency is “inactive”.

For `Nc1ccc2cc(S(=O)(=O)O)ccc2c1`, which Potency is on record?
The Potency was “inactive”.

Which Potency does the source give for `COC(=O)[C@H]1[C@H]2C[C@@H]3c4[nH]c5cc(OC)ccc5c4CCN3C[C@H]2C[C@@H](OC(=O)COc2ccc(OC)cc2)[C@@H]1OC` here?
The Potency was 33.5 µM (active).

With `N#CCN(CC#N)CCN(CC#N)CC#N` as the molecule, how does the Potency read?
Its Potency is “inactive”.

With `OCC(CO)(CO)COCC(CO)(CO)CO` as the molecule, how does the Potency read?
Its Potency is “inactive”.
